Data from PubChem BioAssay AID1159580 (chemical genetic matrix, 2015).
The whole screen tested about 5,500 compounds, of which about 2,000 (36%) were called active. Another 18% or so got no clear call; they are omitted. No stated cut-off is given here; in the data, active means normalized growth mostly below about 0.91 (no sharp cut-off); inconclusive means no clear call, values can overlap the other calls; inactive means mostly above about 0.92. The list shows a part of the results.

Assay: chemical genetic growth profiling, strain panel (AID 1159580);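 further: tested at 20 µM; growth read once vehicle control cultures reached saturation at 30 °C; 1 = growth at the plate median or of vehicle wells; lower values mean less growth of the strain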
Conditions: S. cerevisiae deletion strains, growth OD

Measured: normalized growth

CC(=O)Nc1ccc(S(=O)(=O)Nc2onc(C)c2C)cc1
inactive: locus YAL021C, strain ccr4, hits give low values 0.984 | locus YAL026C, strain drs2, hits give low values 0.976 | locus YAL030W, strain snc1, hits give low values 0.98 | locus YBL061C, strain skt5, hits give low values 0.969 | locus YBR009C, strain hhf1, hits give low values 0.959 | locus YBR023C, strain chs3, hits give low values 0.97 | locus YBR171W, strain sec66, hits give low values 0.965 | locus YBR231C, strain swc5, hits give low values 0.981 | locus YBR279W, strain paf1, hits give low values 0.968 | locus YCL011C, strain gbp2, hits give low values 0.973 | locus YCL016C, strain dcc1, hits give low values 0.969 | locus YCL061C, strain MRC1, hits give low values 0.985 | locus YCL069W, strain vba3, hits give low values 0.972 | locus YCR088W, strain abp1, hits give low values 0.965 | locus YDL005C, strain med2, hits give low values 0.969 | locus YDL040C, strain nat1, hits give low values 0.969 | locus YDR001C, strain nth1, hits give low values 0.963 | locus YDR069C, strain doa4, hits give low values 0.962 | locus YDR137W, strain rgp1, hits give low values 0.959 | locus YDR159W, strain sac3, hits give low values 0.946 | locus YDR195W, strain ref2 0.948 | locus YDR297W, strain sur2, hits give low values 0.967 | locus YDR334W, strain swr1, hits give low values 0.975 | locus YDR335W, strain msn5, hits give low values 0.972 | locus YDR392W, strain spt3, hits give low values 0.929 | locus YEL003W, strain gim4, hits give low values 0.974 | locus YEL037C, strain rad23, hits give low values 0.971 | locus YEL061C, strain CIN8 (second series), hits give low values 0.956 | locus YER015W, strain faa2, hits give low values 0.986 | locus YER016W, strain bim1, hits give low values 0.96 | locus YER111C, strain swi4, hits give low values 0.975 | locus YER155C, strain BEM2 (second series), hits give low values 0.971 | locus YFR010W, strain ubp6, hits give low values 0.959 | locus YGL167C, strain pmr1, hits give low values 0.968 | locus YGL173C, strain kem1, hits give low values 0.969 | locus YGL227W, strain vid30, hits give low values 0.966 | locus YGL240W, strain doc1, hits give low values 0.981 | locus YGL253W, strain hxk2, hits give low values 0.994 | locus YHR013C, strain ard1, hits give low values 0.963 | locus YHR027C, strain rpn1, hits give low values 0.989 | locus YHR030C, strain SLT2, hits give low values 0.975 | locus YHR079C, strain IRE1, hits give low values 0.968 | locus YHR142W, strain chs7, hits give low values 0.965 | locus YJL092W, strain hpr5, hits give low values 0.971 | locus YJL095W, strain BCK1 (second series), hits give low values 0.975 | locus YJL095W, strain BCK1, hits give low values 1 | locus YJL115W, strain asf1, hits give low values 0.964 | locus YJL129C, strain trk1, hits give low values 0.983 | locus YJL154C, strain vps35, hits give low values 0.965 | locus YJL164C, strain tpk1, hits give low values 0.982 | locus YJL166W, strain qcr8, hits give low values 0.983 | locus YJL187C, strain SWE1, hits give low values 0.97 | locus YJR066W, strain TOR1, hits give low values 0.908 | locus YKL160W, strain elf1, hits give low values 0.984 | locus YKR026C, strain gcn3, hits give low values 0.967 | locus YKR091W, strain srl3, hits give low values 0.977 | locus YLL001W, strain dnm1, hits give low values 0.951 | locus YLL026W, hits give low values 0.961 | locus YLL041C, strain sdh2, hits give low values 0.978 | locus YLR027C, strain aat2, hits give low values 0.973 | locus YLR113W, strain HOG1, hits give low values 0.975 | locus YLR221C, strain rsa3, hits give low values 0.987 | locus YLR258W, strain gsy2, hits give low values 0.971 | locus YLR262C, strain YPT6 (second series), hits give low values 0.98 | locus YLR320W, strain mms22, hits give low values 0.972 | locus YLR342W, strain FKS1, hits give low values 0.974 | locus YLR357W, strain rsc2, hits give low values 0.951 | locus YLR370C, strain arc18, hits give low values 0.957 | locus YLR384C, strain iki3, hits give low values 0.962 | locus YML120C, strain ndi1, hits give low values 0.988 | locus YMR058W, strain fet3, hits give low values 0.971 | locus YMR125W, strain sto1, hits give low values 0.937 | locus YMR129W, hits give low values 0.979 | locus YMR205C, strain PFK2, hits give low values 0.936 | locus YMR231W, strain pep5, hits give low values 0.969 | locus YNL071W, strain lat1, hits give low values 0.975 | locus YNL183C, strain NPR1, hits give low values 0.926 | locus YNL209W, strain ssb2, hits give low values 0.975 | locus YNL248C, strain rpa49, hits give low values 1.02 | locus YNL322C, strain KRE1 (second series), hits give low values 0.98 | locus YNR049C, strain mso1, hits give low values 0.969 | locus YOR001W, strain rrp6, hits give low values 0.985 | locus YOR070C, strain gyp1, hits give low values 0.977 | locus YOR080W, strain dia2, hits give low values 0.954 | locus YOR083W, strain WHI5, hits give low values 0.997 | locus YOR106W, strain vam3, hits give low values 0.996 | locus YOR231W, strain MKK1, hits give low values 0.989 | locus YOR265W, strain rbl2, hits give low values 0.973 | locus YOR270C, strain vph1, hits give low values 0.922 | locus YOR290C, strain snf2, hits give low values 0.964 | locus YPL051W, strain arl3, hits give low values 0.985 | locus YPL078C, strain atp4, hits give low values 0.981 | locus YPL106C, strain sse1, hits give low values 0.97 | locus YPL240C, strain hsp82, hits give low values 0.99 | locus YPL256C, strain CLN2, hits give low values 0.955
